Results: PubChem BioAssay AID624335 (National Center for Advancing Translational Sciences (NCATS), 2012)
The source made the active and inactive calls. Calls come from the whole dose curve; as a rule, active = well fitted curve in the direction sought with a large enough effect; inactive = flat fitted curve, though single readings scatter.

Test: Quantitative high throughput screen for delayed death inhibitors of the malarial parasite plastid: Hit Validation with 3D7 at 96 hr using Flow Cytometry
Settings: P. falciparum 3D7 in erythrocytes, SYBR/MitoTracker flow cytometry
Text: The goal of this screen is to discover new antimalarial compounds that act by inhibiting the development of the apicoplast organelle in the malarial parasite Plasmodium falciparum. Some antibiotics, such as azithromycin and tetracycline, are known to interfere with the apicoplast translational machinery, and have a potent antimalarial effect. […] We developed a cell-based quantitative high throughput screen that leverages this "delayed death" phenotype to enrich for compounds that target the apicoplast. To detect small molecules that cause the delayed death phenotype, erythrocytes infected with firefly luciferase-expressing parasites were incubated with compounds for either one or two generations, corresponding to 48 and 96 hours, respectively. Growth inhibition was detected by a decrease in luciferase activity. Compounds that inhibited parasite growth in the second generation at least five-fold more potently than in the first generation were defined as delayed death inducing. These compounds were selected for confirmatory screening using a flow cytometry based assay. This hit validation assay used the 3D7 cell line and measured at 96 hours. NIH Molecular Libraries Probe Production Network [MLPCN] NIH Chemical Genomics Center [NCGC] MLPCN Grant: R21 NS059500 Assay Provider: David Fidock and Eric Ekland, Columbia University
Test compounds were diluted in 20 microliters of complete media (RPMI 1640 with 0.5% w/v Albumax (GIBCO), 24 mM sodium bicarbonate (Sigma) and 10 ug/mL gentamycin (Gibco)) in clear 384-well plates (Greiner). All liquid handling was conducted using a Bio Tek Precision 2000 pipetting system. Twenty microliters of infected erythrocytes, 0.2% parasitemia (for 48 hour time points) or 0.1% parasitemia (for 96 hour time points) were added to the compound dilutions (1% hematocrit, final concentration; 40 microliters, total culture volume). The assay plates were incubated for 48 hours, or 96 hours, at 37 masculine C in a humidified chamber (Billups- Rothenberg, Del Mar, CA, USA), gassed with 5%CO2/5%O2/ 90%N2. After two generations (96hours), 5 microliters of culture were harvested and transferred to a second 384 well plate for fluorescent staining. Samples were stained with 30 microliters of 2 x SYBR Green I (Invitrogen) and 150nM MitoTracker Deep Red (Invitrogen) diluted in 0.9% NaCl, 0.2% dextrose (Baxter) supplemented with 2.5% Fetal Calf Serum (Gibco) (saline/FCS). Mature erythrocytes lack nuclei and mitochondria, therefore only parasitized erythrocytes retain the SYBR Green I and MitoTracker Deep Red. After 30 minutes at 37 masculine C, the stained cells were diluted in an additional 60 microliters of saline/FCS. The samples were harvested directly from the 384 well plate using a Hypercyt High Capacity Flow Platform (Intellicyt) paired with a C6 Flow Cytometer (Accuri). The flow cytometry files were analyzed using FlowJo software (FlowJo).
For `CN(C)c1ccc(CN(C(=O)c2ccccc2Br)C2CCS(=O)(=O)C2)cc1` (stereo not given), the Potency was 18.2 µM (active). For `Cc1ccc(-n2c(-c3ccc(Cl)cc3)c[n+]3c2CCC3)cc1`, the Potency was 0.15 µM (active). In the case of `CCC(=O)OC1C(N(C)C)CC(C)O[C@H]1O[C@H]1[C@H](C)[C@@H](O[C@H]2CC(OC)[C@@H](O)C(C)O2)[C@H](C)C(=O)O[C@@H](CC)[C@](C)(O)[C@@H](O)[C@H](C)C(=O)[C@@H](C)C[C@]1(C)O` (stereo not given in full), the Potency was 11.4 µM (active). With `COc1ccc(NC(=S)N2CCC(Cc3ccccc3)CC2)cc1OC` the Potency was 26.6 µM (active). With `CCOc1ccc(S(=O)(=O)Nc2cc(S(=O)(=O)N(CC)CC)ccc2N2CCCC2)cc1` the Potency was 6.38 µM (active). In the case of `O=C(Nc1ccccc1N1CCOCC1)c1cccc(S(=O)(=O)N2CCOCC2)c1`, the Potency was 11 µM (active). With `Cc1c(F)c(N2CCNC(C)C2)cc2c1c(=O)c(C(=O)O)cn2C1CC1` (stereo not given) the Potency was 0.651 µM (active). For `Cc1ccc(S(=O)(=O)Nc2ccc(C(=O)Nc3ccncc3)cc2)cc1`, the Potency was 13.9 µM (active). With `CCCCOc1ccc(N2C(N)=NC(N)=NC23CCCCC3)cc1` the Potency was 15.8 µM (active). In the case of `COc1cccc(CN2CCN(c3nc4nonc4nc3N3CCCCC3)CC2=O)c1`, the Potency was 1 µM (active). With `CO[C@@H]1[C@@H](OC2OC(C)C(OC3CC(C)(O)C(OC(=O)CC(C)C)C(C)O3)C(N(C)C)C2O)[C@@H](CC=O)C[C@@H](C)C(=O)/C=C\C2O[C@H]2C[C@@H](C)OC(=O)C[C@H]1OC(C)=O` (stereo not given in full) the Potency was 0.178 µM (active). With `CC1=Nc2cc(C(=O)N3CCCC3)ccc2Sc2ccc(C)cc21` the Potency was 18 µM (active). In the case of `CC(C)C(=O)NCCSc1c[nH]c2ccccc12`, the Potency was 16.6 µM (active). For `Clc1ccc(-c2c[n+](Cc3ccc(Cl)cc3Cl)c3n2CCCCC3)cc1`, the Potency was 0.366 µM (active). With `CCCc1cc(=O)oc2cc(OC(C)C(=O)NCc3ccccn3)c(Cl)cc12` (stereo not given) the Potency was 3.22 µM (active). For `CCN(CC)C(=O)COc1coc(CN2CCN(c3cccc(Cl)c3)CC2)cc1=O`, the Potency was 17.2 µM (active). With `COc1ccc(Nc2nnc(-c3ccc(C)cc3)c3ccccc23)cc1C(=O)N1CCCCC1` the Potency was 20 µM (active). For `Brc1cccc(OCCCCN2CCCCC2)c1`, the Potency was 22.7 µM (active). For `CCCCN(CCCNC(=O)c1ccc(CS(=O)(=O)c2ccc(OC)cc2)o1)Cc1ccccc1`, the Potency was 4.01 µM (active). With `COc1ccccc1N1CCN(CCC(=O)Nc2ccc(F)cc2)CC1` the Potency was 15.7 µM (active). With `CCc1nc(SCC(=O)Nc2ccc(N(C)C)cc2)n[nH]1` the Potency was 23.9 µM (active). In the case of `Cc1ccc(CN2CCC(n3nccc3NC(=O)c3ccccc3C)CC2)o1`, the Potency was 20.7 µM (active). In the case of `COc1cc(C(C)=O)ccc1OCC(O)CN1CCN(c2cc(C)cc(C)c2)CC1` (stereo not given), the Potency was 13.9 µM (active). With `CC(=O)NC[C@@H]1CN(c2ccc(N3CCOCC3)c(F)c2)C(=O)O1` the Potency was 22.2 µM (active). In the case of `O=C(CNC(=O)C1CCCCC1)OC(C(=O)c1ccccc1)c1ccccc1` (stereo not given), the Potency was 31.7 µM (active). In the case of `COc1ccc(CNC(=O)C2CCC(CNS(=O)(=O)c3cccc4cccnc34)CC2)cc1` (stereo not given), the Potency was 16.5 µM (active). With `O=C(c1ccc([N+](=O)[O-])cc1)n1nc(-c2ccccc2)nc1NCc1ccc(F)cc1` the Potency was 19.3 µM (active). With `CCOc1ccc(C(=O)Nc2ccc(N3CCN(C)CC3)cc2)cc1` the Potency was 16.5 µM (active). For `CCCCN(CCCNC(=O)C1CCN(C(=O)c2cc3sccc3n2C)CC1)Cc1ccccc1`, the Potency was 0.617 µM (active). In the case of `Cc1sc2nc[nH]c(=O)c2c1-c1ccc(Cl)cc1`, the Potency was 13.8 µM (active). In the case of `N#Cc1cccc(NC(=O)Cn2c3[n+](c4ccc(C(F)(F)F)cc42)CCCCC3)c1`, the Potency was 0.96 µM (active). For `O=C(CSc1ccc(-c2cccnc2)nn1)Nc1ccccc1C(F)(F)F`, the Potency was 4.65 µM (active). With `O=C(NCc1cccnc1)c1ccc(NS(=O)(=O)c2ccccc2)cc1` the Potency was 21.4 µM (active). With `CN(C)S(=O)(=O)c1cc(NC(=O)C2=COCCO2)ccc1Cl` the Potency was 15.9 µM (active). For `COc1ccc2c(ccc[n+]2CC(=O)c2ccccc2)c1`, the Potency was 2.22 µM (active). With `CCCc1c(CC)c(=N)c2ccccc2n1C` the Potency was 0.198 µM (active). In the case of `CCOc1ccc(NC(=O)C[n+]2ccc(N(C)C)cc2)cc1`, the Potency was 0.135 µM (active). With `COc1ccc2cc3cc(C(=O)Nc4ccc5c(c4)OCO5)oc3nc2c1` the Potency was 11.9 µM (active). For `COCCNC(=O)c1cccc(OC2CCN(Cc3cccc(SC)c3)CC2)c1`, the Potency was 5.37 µM (active). In the case of `COc1ccc(C(=O)N2CCN(S(=O)(=O)c3ccc(C)cc3C)CC2)cc1OC`, the Potency was 45.8 µM (active).
